Measurements as given in PubChem BioAssay (Tox21).
“And” between values parts separate entries of the source, which are not always exact repeats. Identical values can stand only once. Inconclusive results are not listed. Entries that show only a call come without a potency. A structure can be active in one record and inactive in another. The source made the active and inactive calls. Unless noted, the call rests on the fitted dose curve; in most records, active means well fitted curve in the direction sought with a large enough effect in the repeat runs; inconclusive means weak or mixed curves; inactive means no such curve, though single readings can be large; an effect the other way counts as inactive or inconclusive.

Key:
[1] = qHTS assay to identify small molecule agonists of the peroxisome proliferator-activated receptor delta (PPARd) signaling pathway - cell viability counter screen (AID 743211); further: nearly all actives have a fitted effect of over 55% in size; further: potency means the concentration at half of the fitted maximal effect
Summary of the method: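 PPARd-bla HEK293H cells (UAS-beta-lactamase reporter) were treated with compounds for 17 h at 37 C. Viability was then read in the same wells by CellTiter-Glo luminescence after 30 min at room temperature.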

[2] = target: Bile acid receptor (Homo sapiens) (UniProt Q96RI1); experiment: qHTS assay to identify small molecule antagonists of the farnesoid-X-receptor (FXR) signaling pathway (AID 743217; active means well fitted inhibition curve with a large enough effect in the signal ratio in the repeat runs, not every such curve was filed as active; the % refers to the signal ratio)
Sequence of Bile acid receptor (Homo sapiens) (Q96RI1 whole entry, looked up): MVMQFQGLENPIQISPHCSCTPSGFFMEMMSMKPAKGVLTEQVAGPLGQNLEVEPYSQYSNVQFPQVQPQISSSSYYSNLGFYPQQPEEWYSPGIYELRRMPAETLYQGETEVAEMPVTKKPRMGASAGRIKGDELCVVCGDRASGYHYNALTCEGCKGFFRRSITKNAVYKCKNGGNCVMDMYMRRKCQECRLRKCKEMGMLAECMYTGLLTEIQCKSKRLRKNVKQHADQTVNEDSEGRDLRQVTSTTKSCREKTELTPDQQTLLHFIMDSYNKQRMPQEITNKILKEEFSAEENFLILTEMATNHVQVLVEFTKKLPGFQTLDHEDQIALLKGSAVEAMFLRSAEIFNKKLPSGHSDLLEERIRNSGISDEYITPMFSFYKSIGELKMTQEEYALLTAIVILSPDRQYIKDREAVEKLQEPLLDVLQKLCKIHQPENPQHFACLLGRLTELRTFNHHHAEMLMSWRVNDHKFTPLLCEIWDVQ
Summary of the method: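 FRET fluorescence after 2 h room-temperature LiveBLAzer loading gives the readout. Prior step: FXR-bla HEK 293T cells, seeded and incubated 5 h, received test compounds plus 50 uM final CDCA for 16 h at 37 °C.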

[3] = target: Bile acid receptor (Homo sapiens) (UniProt Q96RI1); experiment: qHTS assay to identify small molecule agonists of the farnesoid-X-receptor (FXR) signaling pathway (AID 743220; active means well fitted activation curve with a large enough effect in the signal ratio in the repeat runs, not every such curve was filed as active; the % refers to the signal ratio)
Summary of the method: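 FXR-UAS-bla HEK 293T cells carrying a UAS-driven beta-lactamase reporter were plated for 5 h at 37C/5% CO2, then exposed to DMSO-dissolved Tox21 10K compounds for 16 h at 37C. A LiveBLAzer B/G FRET substrate was loaded for 2 h at room temperature before fluorescence reading.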

[4] = qHTS assay to identify small molecule antagonists of the farnesoid-X-receptor (FXR) signaling pathway - cell viability counter screen (AID 743221; active means well fitted cell-killing curve with a large enough effect in the repeat runs, not every such curve was filed as active; further: nearly all actives have a fitted effect of over 50% in size; further: potency means the concentration at half of the fitted maximal effect)
Summary of the method: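 FXR-UAS-bla HEK 293T cells were treated with test compounds plus chenodeoxycholic acid (50 uM final) for 16 h at 37 C. Cell viability in the same wells was then read as CellTiter-Glo luminescence after 30 min at room temperature.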

[5] = target: Vitamin D3 receptor (Homo sapiens) (UniProt P11473); experiment: qHTS assay to identify small molecule agonists of the vitamin D receptor (VDR) signaling pathway (AID 743222; calls by dose curve)
Sequence of Vitamin D3 receptor (Homo sapiens) (P11473 whole entry, looked up): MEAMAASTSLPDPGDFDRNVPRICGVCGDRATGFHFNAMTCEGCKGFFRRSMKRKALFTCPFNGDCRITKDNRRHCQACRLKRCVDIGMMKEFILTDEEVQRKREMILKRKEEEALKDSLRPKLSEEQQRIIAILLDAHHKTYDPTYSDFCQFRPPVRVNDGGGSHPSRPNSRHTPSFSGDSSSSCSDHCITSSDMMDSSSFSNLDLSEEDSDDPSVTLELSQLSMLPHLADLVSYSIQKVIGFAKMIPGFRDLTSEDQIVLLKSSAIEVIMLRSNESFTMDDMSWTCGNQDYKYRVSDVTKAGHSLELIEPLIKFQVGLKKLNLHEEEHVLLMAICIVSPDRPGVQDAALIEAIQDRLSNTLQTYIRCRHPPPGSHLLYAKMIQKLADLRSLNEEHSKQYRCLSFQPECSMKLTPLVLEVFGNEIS
Summary of the method: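 Following 4 h attachment at 37C, VDR-bla cells (2,000 per well) received DMSO-dissolved compounds or controls. After 16 h incubation, LiveBLAzer B/G FRET substrate was added and fluorescence read 2 h later at room temperature.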

[6] = target: Vitamin D3 receptor (Homo sapiens) (UniProt P11473); experiment: qHTS assay to identify small molecule antagonists of the vitamin D receptor (VDR) signaling pathway (AID 743223; active means well fitted inhibition curve with a large enough effect in the signal ratio in the repeat runs, not every such curve was filed as active; the % refers to the signal ratio; further: potency means the concentration at half of the fitted maximal effect)
Summary of the method: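 VDR-bla cells were plated, incubated 4 h at 37C, then given compound and 1alpha,25-dihydroxyvitamin D3 (3 nM final). After 16 h at 37C, LiveBLAzer B/G FRET substrate was added for 2 h at room temperature and fluorescence read.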

[7] = qHTS assay to identify small molecule agonists of the vitamin D receptor (VDR) signaling pathway - cell viability counter screen (AID 743224); further: nearly all actives have a fitted effect of over 50% in size; further: potency means the concentration at half of the fitted maximal effect
Summary of the method: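 In parallel with the bla FRET readout, cytotoxicity toward VDR-bla cells after 16 h compound exposure was assessed by CellTiter-Glo, with luminescence recorded after a 30 min room-temperature incubation.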

[8] = qHTS assay to identify small molecule antagonists of the vitamin D receptor (VDR) signaling pathway - cell viability counter screen (AID 743225); further: nearly all actives have a fitted effect of over 50% in size; further: potency means the concentration at half of the fitted maximal effect
Summary of the method: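 VDR-bla HEK 293T cells, 4 h pre-incubation at 37C, then compound plus 1-alpha,25-dihydroxyvitamin D3 (3 nM final) for 16 h. After the beta-lactamase FRET read, CellTiter-Glo was added to the same wells; luminescence after 30 min at room temperature.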

[9] = qHTS assay to identify small molecule agonists of the NFkB signaling pathway - cell viability counter screen (AID 1159515; calls by dose curve; further: nearly all actives have a fitted effect of over 55% in size; further: potency means the concentration at half of the fitted maximal effect)
Summary of the method: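 Plate 2,000 NFkB-bla ME-180 cells/well; incubate overnight. Add compounds, 5 hr at 37 C. Add FRET substrate, 1.5 hr RT. Add CellTiter-Glo, 30 min RT; read luminescence.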

[10] = qHTS assay to identify small molecule agonists of the endoplasmic reticulum stress response signaling pathway (AID 1159516; active means well fitted activation curve with a large enough effect in the signal ratio in the repeat runs, not every such curve was filed as active; the % refers to the signal ratio)
Summary of the method: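 Beta-lactamase expression from the ER stress response element in HeLa reporter cells is quantified with the LiveBLAzer B/G FRET substrate, read at 405 nm excitation after 2 hr at room temperature, following 5 hr compound treatment at 37 C.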

[11] = qHTS assay to identify small molecule agonists of the endoplasmic reticulum stress response signaling pathway - cell viability counter screen (AID 1159517; calls by dose curve; further: nearly all actives have a fitted effect of over 50% in size; further: potency means the concentration at half of the fitted maximal effect)
Summary of the method: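 Cytotoxicity of test compounds toward ESRE-bla HeLa cells was assessed after 5 hr exposure. The luminescent CellTiter-Glo signal was measured 30 min after reagent addition.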

[12] = qHTS assay to identify small molecule antagonists of the retinoid-related orphan receptor gamma (ROR-gamma) signaling pathway - cell viability counter screen (AID 1159520); further: nearly all actives have a fitted effect of over 50% in size; further: potency means the concentration at half of the fitted maximal effect
Summary of the method: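 Tet-on ROR gamma CHO cells (1,000/well) were plated 4 hr, given compounds in DMSO for 2 hr at 37 C, then induced with 1 uM final doxycycline for 16 hr. Viability was read as ATP by CellTiter-Glo luminescence after 30 min.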

[13] = qHTS assay to identify small molecule agonists of the AP-1 signaling pathway - cell viability counter screen (AID 1159525; calls by dose curve; further: nearly all actives have a fitted effect of over 55% in size; further: potency means the concentration at half of the fitted maximal effect)
Summary of the method: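 Each titration point was normalised to DMSO and tetra n-octyl ammonium bromide controls. The read was Cell Titer Glo luminescence after 30 min at RT, following 5 h compound exposure of ME-180 AP-1-bla cells at 37 °C.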

[14] = qHTS assay to identify small molecule agonists of the AP-1 signaling pathway (AID 1159526; calls by dose curve)
[15] = target: Retinoic acid receptor RXR-alpha (Homo sapiens) (UniProt P19793); experiment: qHTS assay to identify small molecule agonists of the RXR signaling pathway (AID 1159527; calls by dose curve; further: nearly all actives have a fitted effect of over 35% in size)
Sequence of Retinoic acid receptor RXR-alpha (Homo sapiens) (P19793 whole entry, looked up): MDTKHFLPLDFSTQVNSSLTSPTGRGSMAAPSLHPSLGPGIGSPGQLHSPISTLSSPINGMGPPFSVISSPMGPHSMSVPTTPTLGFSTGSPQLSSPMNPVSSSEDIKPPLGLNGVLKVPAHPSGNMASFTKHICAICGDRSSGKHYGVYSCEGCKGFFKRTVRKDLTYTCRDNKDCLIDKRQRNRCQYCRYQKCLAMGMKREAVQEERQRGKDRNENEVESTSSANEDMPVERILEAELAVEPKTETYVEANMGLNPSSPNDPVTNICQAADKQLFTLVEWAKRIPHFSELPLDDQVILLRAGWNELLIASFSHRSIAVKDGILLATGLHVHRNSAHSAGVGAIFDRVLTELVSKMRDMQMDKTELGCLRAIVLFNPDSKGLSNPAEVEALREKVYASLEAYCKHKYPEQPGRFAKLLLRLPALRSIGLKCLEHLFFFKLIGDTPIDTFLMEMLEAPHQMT
Summary of the method: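 GeneBLAzer RXR-alpha-UAS-bla HEK 293T cells in medium with 2% charcoal-stripped FBS, pre-incubated 5 hr at 37 C, then exposed to compounds 16 hr. Beta-lactamase reporter read by FRET substrate, 2 hr room temperature, 460/530 nm emission.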

[16] = target: Peroxisome proliferator-activated receptor delta (Homo sapiens) (UniProt Q03181); experiment: qHTS assay to identify small molecule agonists of the peroxisome proliferator-activated receptor delta (PPARd) signaling pathway (AID 743212; calls by dose curve)
Sequence of Peroxisome proliferator-activated receptor delta (Homo sapiens) (Q03181 whole entry, looked up): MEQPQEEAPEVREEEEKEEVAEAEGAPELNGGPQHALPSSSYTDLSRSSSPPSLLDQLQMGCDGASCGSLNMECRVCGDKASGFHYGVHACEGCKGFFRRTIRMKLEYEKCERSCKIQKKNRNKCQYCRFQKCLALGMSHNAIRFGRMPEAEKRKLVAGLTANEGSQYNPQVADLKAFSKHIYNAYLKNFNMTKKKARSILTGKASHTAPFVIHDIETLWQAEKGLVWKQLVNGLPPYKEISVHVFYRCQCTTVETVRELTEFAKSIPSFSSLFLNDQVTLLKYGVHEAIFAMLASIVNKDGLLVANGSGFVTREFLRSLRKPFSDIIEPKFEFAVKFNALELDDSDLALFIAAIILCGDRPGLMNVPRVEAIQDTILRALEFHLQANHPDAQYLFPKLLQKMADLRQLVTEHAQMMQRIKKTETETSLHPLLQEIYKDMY
Summary of the method: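 Beta-lactamase reporter read by fluorescence (LiveBLAzer B/G FRET, 2 h, room temperature). Test agents, in DMSO, incubated at 37 C with PPARd-bla HEK293H cells.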

[17] = target: Peroxisome proliferator-activated receptor delta (Homo sapiens) (UniProt Q03181); experiment: qHTS assay to identify small molecule antagonists of the peroxisome proliferator-activated receptor delta (PPARd) signaling pathway (AID 743215; active means well fitted inhibition curve with a large enough effect in the signal ratio in the repeat runs, not every such curve was filed as active; the % refers to the signal ratio;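 further: cells stimulated with agonist L165041 at 300 nM final during compound exposure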; further: potency means the concentration at half of the fitted maximal effect)
Summary of the method: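 Fluorescence from cleaved LiveBLAzer B/G FRET substrate (2 h, room temperature) reports PPARd-driven beta-lactamase in HEK293H UAS-bla cells. Cells had been treated 17 h at 37 C with compound plus 300 nM final L165041.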

[18] = qHTS assay to identify small molecule agonists of the farnesoid-X-receptor (FXR) signaling pathway - cell viability counter screen (AID 743218); further: nearly all actives have a fitted effect of over 45% in size; further: potency means the concentration at half of the fitted maximal effect
Summary of the method: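 Readout: CellTiter-Glo luminescence, 30 min RT, multiplexed after the FXR-bla FRET reading. HEK 293T FXR-UAS-bla cells received compound 5 h post-plating and were incubated 16 h at 37 C.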

[19] = target: Nuclear receptor ROR-gamma (Homo sapiens) (UniProt P51449); experiment: qHTS assay to identify small molecule antagonists of the retinoid-related orphan receptor gamma (ROR-gamma) signaling pathway (AID 1159521; further: nearly all actives have a fitted effect of over 50% in size; further: potency means the concentration at half of the fitted maximal effect)
Summary of the method: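 Tet-on RORγ CHO cells carrying a ROR response element–luciferase reporter were pretreated with compounds for 2 h, then induced with 1 uM (final) doxycycline hyclate for 16 h at 37 C. Antagonism was read as decreased ONE-Glo luminescence.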

[20] = qHTS assay to identify small molecule antagonists of the peroxisome proliferator-activated receptor delta (PPARd) signaling pathway - cell viability counter screen (AID 743213); further: nearly all actives have a fitted effect of over 50% in size; further: potency means the concentration at half of the fitted maximal effect
Summary of the method: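 HEK293H PPARd UAS-bla cells, 5 h pre-incubation, compound + L165041 300 nM final, 17 h 37 C; B/G FRET substrate 2 h RT; then CellTiter-Glo 30 min RT, luminescence.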

| SMILES | Potency [1] | Potency [2] | Potency [3] | Potency [4] | outcome [5] | Potency [6] | Potency [7] | Potency [8] | Potency [9] | Potency [10] | Potency [11] | Potency [12] | Potency [13] | outcome [14] | Potency [15] | Potency [16] | Potency [17] | Potency [18] | Potency [19] | Potency [20] |
| --- | --- | --- | --- | --- | --- | --- | --- | --- | --- | --- | --- | --- | --- | --- | --- | --- | --- | --- | --- | --- |
| COc1ccc(O)c(C(C)(C)C)c1 | inactive | inactive | inactive | inactive | inactive | inactive | inactive | inactive | inactive | inactive | inactive | inactive | inactive | inactive | inactive |  |  |  |  |  |
| CC(C)=CC1C(C(=O)OCc2cccc(Oc3ccccc3)c2)C1(C)C (stereo unspecified) | inactive | inactive | inactive | inactive | inactive | inactive | inactive | inactive | inactive | inactive | inactive | inactive | inactive | inactive |  | inactive | inactive | inactive | inactive |  |
| CCC[CH2][Sn]([Cl])([CH2]CCC)[CH2]CCC | 551 nM (active) and 1.23 µM (active) |  |  | 1.95 µM (active) and 2.45 µM (active) |  |  | 437 nM (active) and 1.23 µM (active) | 618 nM (active) and 3.47 µM (active) | 1.1 µM (active) and 1.95 µM (active) |  | 1.74 µM (active) and 3.09 µM (active) | 1.54 µM (active) and 1.72 µM (active) | 873 nM (active) and 1.74 µM (active) |  |  |  |  |  | 194 nM (active) and 686 nM (active) |  |
| Cl | inactive |  |  | inactive |  |  | inactive | inactive | inactive | inactive | inactive | inactive | inactive | inactive | inactive |  |  | inactive |  |  |
| CCCCCCCC[N+](C)(CCCCCCCC)CCCCCCCC | 4.36 µM (active) and 2.46 µM (active) and 5.49 µM (active) |  |  | 13.8 µM (active) and 7.77 µM (active) and 21.9 µM (active) |  |  | 6.15 µM (active) and 3.09 µM (active) and 5.49 µM (active) | 5.48 µM (active) and 6.93 µM (active) and 6.16 µM (active) | 17.3 µM (active) and 24.5 µM (active) | inactive | inactive and 13.8 µM (active) and 21.9 µM (active) | 24.3 µM (active) and 21.7 µM (active) and 10.9 µM (active) | 17.3 µM (active) and 13.8 µM (active) and 19.5 µM (active) |  |  |  |  | 7.75 µM (active) and 2.19 µM (active) and 7.76 µM (active) | 4.32 µM (active) and 2.17 µM (active) and 6.11 µM (active) |  |
| CC(C)(c1ccc(OCC2CO2)cc1)c1ccc(OCC2CO2)cc1 (stereo unspecified) | 34.7 µM (active) |  |  |  |  |  | inactive | inactive | inactive | inactive | inactive | inactive | inactive | inactive |  |  | inactive | inactive | inactive |  |
| COP(=S)(OC)SCn1nnc2ccccc2c1=O | inactive |  |  | inactive | inactive | inactive | inactive | inactive | inactive | inactive | inactive | inactive | inactive |  |  | inactive |  |  | inactive | inactive |
| O=C(O)c1nn(Cc2ccc(Cl)cc2Cl)c2ccccc12 | inactive |  |  | inactive | inactive |  | inactive | inactive | inactive | inactive | inactive | inactive | inactive | inactive |  |  | inactive |  | inactive |  |
| C=CC(=O)OCC(CC)(COC(=O)C=C)COC(=O)C=C | 11 µM (active) | inactive |  | inactive and 43.6 µM (active) | inactive | 6.92 µM (active) | 20 µM (active) and 11 µM (active) | 20 µM (active) and 17.4 µM (active) | inactive | inactive | inactive and 24.5 µM (active) |  | inactive |  |  |  | 12.6 µM (active) | inactive and 13.8 µM (active) | 3.15 µM (active) and 6.86 µM (active) |  |
| CNC(=O)Oc1cccc2c1OC(C)(C)C2 | inactive |  |  | inactive | inactive | inactive | inactive | inactive | inactive | inactive | inactive | inactive | inactive | inactive | inactive | inactive | inactive |  |  | inactive |
| O=C1C(Cl)=C(Cl)C(=O)c2ccccc21 | 19.6 µM (active) and 13.8 µM (active) |  |  | inactive and 49 µM (active) |  |  | 4.38 µM (active) and 9.77 µM (active) | 6.94 µM (active) and 12.3 µM (active) | 21.9 µM (active) and 12.3 µM (active) |  | 19.6 µM (active) and 49 µM (active) | 5.46 µM (active) and 5.45 µM (active) | 11 µM (active) and 19.5 µM (active) |  |  | inactive |  | 49 µM (active) | 4.87 µM (active) and 12.2 µM (active) | 9.8 µM (active) and 6.17 µM (active) |
